# From PubChem BioAssay (Tox21)
# Inconclusive results are not listed. Entries that show only a call come without a potency. A number with no mark means an inactive call. Calls of active or inactive are those of the source. Calls follow the shape of the dose curve; as a rule, active = well fitted curve in the direction sought with a large enough effect in the repeat runs; inconclusive = weak or mixed curves; inactive = no such curve, though single readings can be large; an effect the other way counts as inactive or inconclusive.
# Experiments:
# [1] = qHTS RealTime-Glo MT Cell Viability Assay in HEK293 cells - 16 hour (AID 1224872); also: nearly all actives have a fitted effect of over 50% in size; also: potency is read from the fitted curve at half-maximal effect
# Summary of the method: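 Luminescence generated by NanoLuc from substrate produced by living HEK293 cells served as the viability signal. Each value reflects the reading at its stated time point during continuous 40 h compound exposure at 37 C.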
# [2] = qHTS RealTime-Glo MT Cell Viability Assay in HepG2 cells - 8 hour (AID 1224873); also: nearly all actives have a fitted effect of over 55% in size
# Summary of the method: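 HepG2 cells (600/well) mixed with RealTime-Glo MT reagent, settled 5 h at 37 C/5% CO2 before compound addition. Nonlytic NanoLuc luminescence from viable-cell prosubstrate reduction read repeatedly during 40 h treatment at 37 C.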
# [3] = qHTS RealTime-Glo MT Cell Viability Assay in HEK293 cells - 40 hour (AID 1224874); details: RealTime-Glo luminescence; max response: active compounds read low; also: nearly all actives have a fitted effect of over 50% in size; also: potency is read from the fitted curve at half-maximal effect
# Summary of the method: (§1)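 600 HEK293 cells per well, dispensed already mixed with RealTime-Glo MT reagents. Compound dosing came 5 h later. The same wells were read for luminescence at 0, 8, 16, 24, 32 and 40 h of exposure at 37 C.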
# [4] = A CellTox Green Cytotoxicity Assay to monitor cytotoxicity in HEK293 cells - 24 hour (AID 1224875); also: nearly all actives have a fitted effect of over 45% in size; also: potency is read from the fitted curve at half-maximal effect
# Summary of the method: (§2)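 Dead-cell fluorescence measured kinetically: asymmetric cyanine dye, HEK293, 600 cells/well, 5 h settle, 23 nL cpd/DMSO, 37 C, reads 0–40 h every 8 h.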
# [5] = A CellTox Green Cytotoxicity Assay to monitor cytotoxicity in HepG2 cells - 16 hour (AID 1224876); also: nearly all actives have a fitted effect of over 45% in size; also: potency is read from the fitted curve at half-maximal effect
# Summary of the method: (§3)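 First, HepG2 cells (600/well) mixed with reagent were plated; second, after 5 h at 37 C they received compounds via pintool; third, fluorescence was measured at 0 h through 40 h at 8 h intervals.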
# [6] = qHTS RealTime-Glo MT Cell Viability Assay in HepG2 cells - 32 hour (AID 1224877); also: nearly all actives have a fitted effect of over 55% in size
# Summary of the method: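 Tox21 10K library screened in qHTS format on HepG2 cells carrying RealTime-Glo reagents. Compounds were added after a 5 h preincubation, and the luminescent signal from continuous culture was measured repeatedly during 40 h treatment.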
# [7] = A CellTox Green Cytotoxicity Assay to monitor cytotoxicity in HepG2 cells - 24 hour (AID 1224878); also: nearly all actives have a fitted effect of over 45% in size; also: potency is read from the fitted curve at half-maximal effect
# Summary of the method: as §3
# [8] = A CellTox Green Cytotoxicity Assay to monitor cytotoxicity in HepG2 cells - 40 hour (AID 1224879); also: nearly all actives have a fitted effect of over 40% in size; also: potency is read from the fitted curve at half-maximal effect
# Summary of the method: as §3
# [9] = qHTS RealTime-Glo MT Cell Viability Assay in HEK293 cells - 0 hour (AID 1224880); also: nearly all actives have a fitted effect of over 45% in size; also: potency is read from the fitted curve at half-maximal effect
# Summary of the method: as §1
# [10] = A CellTox Green Cytotoxicity Assay to monitor cytotoxicity in HEK293 cells - 32 hour (AID 1224881); also: nearly all actives have a fitted effect of over 40% in size; also: potency is read from the fitted curve at half-maximal effect
# Summary of the method: as §2
SMILES,Potency [1],outcome [2],max response [3],Potency [4],Potency [5],Potency [6],Potency [7],Potency [8],Potency [9],Potency [10],Potency [3]
CC(=O)Oc1cccc2c1C(=O)c1c(OC(C)=O)cc(C(=O)O)cc1C2=O,inactive,inactive,-10.8%,inactive,inactive,inactive,inactive,inactive,inactive,inactive,
O=C(O)COCC(=O)O,inactive,inactive,-0.496%,inactive,inactive,inactive,inactive,inactive,inactive,inactive,
CCCCCCCCCC(C)C=O (centres undefined),inactive,inactive,12%,21.9 µM (active),24.5 µM (active),inactive,24.5 µM (active),24.5 µM (active),inactive,21.9 µM (active),
CCOc1cc(OCC)c(C(C)=O)cc1OCC,19.2 µM (active),inactive,,inactive,inactive,inactive,inactive,inactive,inactive,inactive,19.2 µM (active)
O=C1c2ccccc2C(=O)c2c1ccc(O)c2O,inactive,inactive,-2.45%,inactive,inactive,inactive,inactive,inactive,inactive,inactive,
CC(O)C(C)O (centres undefined),inactive,inactive,12.1%,inactive,inactive,inactive,inactive,inactive,inactive,inactive,
Cc1c(Cl)cccc1Nc1ccccc1C(=O)O,inactive,inactive,-5.01%,inactive,inactive,inactive,inactive,inactive,inactive,inactive,
Cc1cc(C)c(C)c(O)c1,inactive,inactive,0.904%,inactive,inactive,inactive,inactive,inactive,inactive,inactive,
O=[N+]([O-])c1ccccc1CCO,inactive,inactive,16.6%,inactive,inactive,inactive,inactive,inactive,inactive,inactive,
O=[N+]([O-])c1cccc(I)c1,inactive,inactive,0.342%,inactive,inactive,inactive,inactive,inactive,inactive,,
Cc1c(Nc2ncccc2C(=O)O)cccc1C(F)(F)F,inactive,inactive,0.365%,inactive,inactive,inactive,inactive,inactive,inactive,inactive,
N#C[C@@H]1CC(F)(F)CN1C(=O)CNC1CC2CCC(C1)N2c1ncccn1 (some centres undefined),inactive,inactive,1.88%,inactive,inactive,inactive,inactive,inactive,inactive,inactive,
CC(CCl)OC(C)CCl (centres undefined),inactive,inactive,-1.61%,inactive,inactive,inactive,inactive,inactive,inactive,inactive,
COc1ccnc2c1CCCCC2S(=O)c1nc2ccccc2[nH]1 (centres undefined),9.52 µM (active),inactive,,inactive,inactive,inactive,inactive,inactive,inactive,inactive,7.56 µM (active)
CCCCCCCCC(=O)OCC(C)OC(=O)CCCCCCCC (centres undefined),inactive,inactive,0.14%,inactive,inactive,inactive,inactive,inactive,inactive,inactive,
C/C(=C(\CCO)SS/C(CCO)=C(\C)N(C=O)Cc1cnc(C)nc1N)N(C=O)Cc1cnc(C)nc1N,inactive,inactive,7.21%,inactive,inactive,inactive,inactive,inactive,inactive,inactive,
Cc1cc(N)n(-c2ccccc2)n1,inactive,inactive,-5.72%,inactive,inactive,inactive,inactive,inactive,inactive,inactive,
O=Cc1ccc([N+](=O)[O-])cc1,inactive,inactive,7.58%,inactive,inactive,inactive,inactive,inactive,inactive,inactive,
COC(=O)Cc1cccc2ccccc12,inactive,inactive,-1.93%,inactive,inactive,inactive,inactive,inactive,inactive,inactive,
CC(C)C/C=C(\C=O)c1ccccc1,inactive,inactive,10%,inactive,inactive,inactive,inactive,inactive,inactive,inactive,
CC(=O)OCC(=O)[C@@]1(O)CC[C@H]2[C@@H]3CCC4=CC(=O)C=C[C@]4(C)[C@@]3(F)[C@@H](O)C[C@@]21C,inactive,inactive,-21.2%,inactive,inactive,inactive,inactive,inactive,7.56 µM (active),inactive,
C[Si](C)(C)O[Si](C)(C)O[Si](C)(C)C,inactive,inactive,7.13%,inactive,inactive,inactive,inactive,inactive,inactive,inactive,
Cc1ccc(Cl)c(OCC(O)CNC(C)(C)C)c1 (centres undefined),inactive,inactive,1.75%,inactive,inactive,inactive,inactive,inactive,inactive,inactive,
